From PubChem BioAssay (Tox21) come the findings set out here.

Assay [1] has as its target Aryl hydrocarbon receptor (Homo sapiens) (UniProt P35869). In words: qHTS assay to identify small molecule that activate the aryl hydrocarbon receptor (AhR) signaling pathway (AID 743085). Further: nearly all actives have a fitted effect of over 15% in size. Further: potency means the concentration at half of the fitted maximal effect.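 On activation: HG2L7.5c1 human HepG2 liver cells with stably integrated DRE-driven firefly reporter; series mostly up to about 70 µM.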 Summed up: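 Cell line HG2L7.5c1 (human hepatoma, 20× DRE-luc). Plated, 5 h 37C, compound/DMSO added, 24 h 37C. CellTiter-Fluor 30 min 37C → fluorescence; then ONE-Glo 30 min RT → luminescence.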
(In general: qHTS replaces the single test concentration by a dilution series.)

A short description of assay [2]: qHTS assay to identify small molecule that activate the aryl hydrocarbon receptor (AhR) signaling pathway - cell viability counter screen (AID 743086). Further: nearly all actives have a fitted effect of over 45% in size. Further: potency means the concentration at half of the fitted maximal effect. Summed up: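 HepG2-AhR-luc (HG2L7.5c1) cells, 4000/well, were preincubated 5 h at 37C, exposed to compound in qHTS format for 24 hr at 37C, then given CellTiter-Fluor for 30 min; viability was read as fluorescence in the reporter wells.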

Assay [3] in a line: qHTS assay to identify small molecule antagonists of the peroxisome proliferator-activated receptor gamma (PPARg) signaling pathway - cell viability counter screen (AID 743194). Further: nearly all actives have a fitted effect of over 55% in size. The method, boiled down: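 PPARg-UAS-bla HEK293H cells were plated, rested 5 h at 37 C, then treated with compounds plus rosiglitazone (50 nM final) for 17 h at 37 C; viability was then read by CellTiter-Glo luminescence after 30 min at room temperature.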

Assay [4] is described as follows: qHTS assay for small molecule agonists of the antioxidant response element (ARE) signaling pathway - cell viability counter screen (AID 743203; calls by dose curve; further: nearly all actives have a fitted effect of over 55% in size; further: potency means the concentration at half of the fitted maximal effect). The method, boiled down:
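Parallel cytotoxicity read-out for the ARE-bla screen: HepG2 reporter cells, 16 hrs with compounds, then CellTiter-Glo luminescence.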

Assay [5] is described as follows: qHTS assay for small molecule activators of the heat shock response signaling pathway - cell viability counter screen (AID 743209). Further: nearly all actives have a fitted effect of over 50% in size. The method, boiled down:
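To flag cytotoxic compounds, HSE-bla HeLa cells plated at 1500 cells/well were dosed for 5 h at 37 C, followed by the reporter FRET read and then CellTiter-Glo, with luminescence recorded 30 min after reagent addition.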

Assay [6] is described as follows: qHTS assay for small molecule activators of the heat shock response signaling pathway (AID 743210; active means well fitted activation curve with a large enough effect in the signal ratio in the repeat runs, with a control signal flat, not every such curve was filed as active; the % refers to the signal ratio; further: series mostly up to about 63 µM). Summed up: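 Heat shock element–beta-lactamase HeLa reporter cells; qHTS with compounds for 5 h at 37 C; detection by FRET substrate fluorescence after 2.5 h at RT.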
Assay [7] in a line: qHTS assay to identify small molecule agonists of the peroxisome proliferator-activated receptor delta (PPARd) signaling pathway - cell viability counter screen (AID 743211). Further: nearly all actives have a fitted effect of over 55% in size. Further: potency means the concentration at half of the fitted maximal effect. Summed up:
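HEK293H PPARd-bla, 3000 cells/well; 5 h preincubation 37C/5% CO2; cpd in DMSO, 17 h 37C; B/G FRET substrate 2 h RT; CellTiter-Glo 30 min RT, luminescence.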

Assay [8] addresses Peroxisome proliferator-activated receptor delta (Homo sapiens) (UniProt Q03181). The experiment in a line: qHTS assay to identify small molecule agonists of the peroxisome proliferator-activated receptor delta (PPARd) signaling pathway (AID 743212; calls by dose curve). The method, boiled down:
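Beta-lactamase reporter read by fluorescence (LiveBLAzer B/G FRET, 2 h, room temperature). Test agents, in DMSO, incubated at 37 C with PPARd-bla HEK293H cells.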

Assay [9] in a line: qHTS assay to identify small molecule antagonists of the peroxisome proliferator-activated receptor delta (PPARd) signaling pathway - cell viability counter screen (AID 743213). Further: nearly all actives have a fitted effect of over 50% in size. Further: potency means the concentration at half of the fitted maximal effect. The method, boiled down:
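HEK293H cells with the PPARd UAS-bla reporter, co-treated 17 h at 37 C with compounds and L165041 (300 nM final), were lysed with CellTiter-Glo. Luminescence indicated viable cell content.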

Assay [10] in a line: qHTS assay to identify small molecule agonists of the farnesoid-X-receptor (FXR) signaling pathway - cell viability counter screen (AID 743218). Further: nearly all actives have a fitted effect of over 45% in size. Summed up: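 Same-well cytotoxicity check on FXR-UAS-bla HEK 293T cells: 5 h attachment, 16 h compound at 37 C, CellTiter-Glo luminescence read at room temperature after 30 min.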
A short description of assay [11]: qHTS assay to identify small molecule antagonists of the farnesoid-X-receptor (FXR) signaling pathway - cell viability counter screen (AID 743221; active means well fitted cell-killing curve with a large enough effect in the repeat runs, not every such curve was filed as active; further: nearly all actives have a fitted effect of over 50% in size). The method, boiled down: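 Luminescence from CellTiter-Glo measures cytotoxicity in GeneBLAzer FXR-UAS-bla HEK 293T cells. Cells were exposed to compounds with 50 uM chenodeoxycholic acid (final) for 16 h at 37 C, in wells also used for the reporter readout.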

In assay [12] the target is Vitamin D3 receptor (Homo sapiens) (UniProt P11473). The experiment in a line: qHTS assay to identify small molecule agonists of the vitamin D receptor (VDR) signaling pathway (AID 743222; calls by dose curve). Summed up: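 Using LiveBLAzer B/G FRET detection, agonism was scored in VDR-bla cells exposed overnight (16 h, 37C) to DMSO-dissolved compounds; substrate incubation was 2 h at room temperature.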
Vitamin D3 receptor (Homo sapiens), sequence (P11473 whole entry, looked up): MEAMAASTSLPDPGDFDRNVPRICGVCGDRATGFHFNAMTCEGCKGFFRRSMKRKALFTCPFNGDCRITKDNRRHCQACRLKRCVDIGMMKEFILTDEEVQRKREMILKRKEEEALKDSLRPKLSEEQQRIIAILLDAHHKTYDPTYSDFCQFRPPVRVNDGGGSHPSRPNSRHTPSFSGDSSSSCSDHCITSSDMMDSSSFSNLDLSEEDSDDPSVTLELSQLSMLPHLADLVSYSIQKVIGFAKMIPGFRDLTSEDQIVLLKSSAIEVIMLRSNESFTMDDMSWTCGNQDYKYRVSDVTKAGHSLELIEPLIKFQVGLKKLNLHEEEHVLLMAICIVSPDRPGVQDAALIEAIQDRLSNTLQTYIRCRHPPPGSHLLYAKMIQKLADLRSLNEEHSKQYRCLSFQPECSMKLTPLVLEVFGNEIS

Assay [13] shares this target. In words: qHTS assay to identify small molecule antagonists of the vitamin D receptor (VDR) signaling pathway (AID 743223; active means well fitted inhibition curve with a large enough effect in the signal ratio in the repeat runs, not every such curve was filed as active; the % refers to the signal ratio). Summed up:
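Antagonist mode uses 1alpha,25-dihydroxyvitamin D3 at 3 nM final as stimulus. VDR-bla cells receive compounds in DMSO, incubate 16 h at 37C, then a beta-lactamase FRET substrate for 2 h at room temperature before fluorescence measurement.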

Assay [14] in a line: qHTS assay to identify small molecule agonists of the vitamin D receptor (VDR) signaling pathway - cell viability counter screen (AID 743224). Further: nearly all actives have a fitted effect of over 50% in size. Further: potency means the concentration at half of the fitted maximal effect. The method, boiled down: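 Counter screen for cytotoxicity: VDR-bla cells at 2,000 cells/well, 16 h compound exposure, then CellTiter-Glo luminescence after the beta-lactamase measurement.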
A short description of assay [15]: qHTS assay to identify small molecule antagonists of the vitamin D receptor (VDR) signaling pathway - cell viability counter screen (AID 743225). Further: nearly all actives have a fitted effect of over 50% in size. Further: potency means the concentration at half of the fitted maximal effect. The method, boiled down: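 Read-out: CellTiter-Glo luminescence measured 30 min after reagent addition at room temperature. Cells were VDR-bla HEK 293T exposed 16 h at 37C, 5% CO2, to compound with 3 nM final calcitriol agonist.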

In assay [16] the target is Peroxisome proliferator-activated receptor gamma (Homo sapiens) (UniProt P37231). In words: qHTS assay to identify small molecule agonists of the peroxisome proliferator-activated receptor gamma (PPARg) signaling pathway (AID 743094; active means well fitted activation curve with a large enough effect in the signal ratio in the repeat runs, not every such curve was filed as active; the % refers to the signal ratio). The method, boiled down: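 Fluorescence-based beta-lactamase readout in HEK293H PPARg UAS-bla cells after 17 h compound exposure (37C) and 1 h B/G FRET substrate incubation at room temperature.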
Peroxisome proliferator-activated receptor gamma (Homo sapiens), sequence (P37231 whole entry, looked up): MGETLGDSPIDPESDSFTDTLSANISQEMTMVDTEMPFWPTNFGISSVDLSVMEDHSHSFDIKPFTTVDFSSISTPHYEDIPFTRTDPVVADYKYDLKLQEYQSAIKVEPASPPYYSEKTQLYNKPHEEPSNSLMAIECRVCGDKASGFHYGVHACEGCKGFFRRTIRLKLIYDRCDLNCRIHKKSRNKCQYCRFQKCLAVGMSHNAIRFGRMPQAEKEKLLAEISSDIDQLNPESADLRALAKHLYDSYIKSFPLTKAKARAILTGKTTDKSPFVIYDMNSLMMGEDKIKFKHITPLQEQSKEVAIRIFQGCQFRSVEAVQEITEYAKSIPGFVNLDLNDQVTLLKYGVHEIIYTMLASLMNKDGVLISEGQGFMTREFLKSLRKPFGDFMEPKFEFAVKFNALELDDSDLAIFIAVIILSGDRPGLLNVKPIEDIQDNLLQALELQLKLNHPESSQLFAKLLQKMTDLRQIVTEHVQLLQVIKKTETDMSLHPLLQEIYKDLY

Assay [17] shares this target. The experiment in a line: qHTS assay to identify small molecule antagonists of the peroxisome proliferator-activated receptor gamma (PPARg) signaling pathway (AID 743191; calls by dose curve; further: series mostly up to about 63 µM; nearly all actives have a fitted effect of over 30% in size). The method, boiled down:
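GeneBLAzer PPARg UAS-bla HEK293H cells carrying a UAS-driven beta-lactamase reporter were plated at 3000 cells/well, preincubated 5 h at 37C, then given compound for 17 h at 37C; LiveBLAzer B/G FRET substrate was read after 1 h at room temperature.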

A short description of assay [18]: qHTS assay for small molecule agonists of the antioxidant response element (ARE) signaling pathway (AID 743202; active means well fitted activation curve with a large enough effect in the signal ratio in the repeat runs, not every such curve was filed as active; the % refers to the signal ratio; further: potency means the concentration at half of the fitted maximal effect). The method, boiled down:
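Following a 16 h, 37 C exposure of reporter HepG2 cells (ARE-driven beta-lactamase, 2,000 cells/well) to compounds, FRET substrate was applied for 2 h at room temperature and fluorescence intensity recorded.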

Assay [19] concerns the target Bile acid receptor (Homo sapiens) (UniProt Q96RI1). The experiment in a line: qHTS assay to identify small molecule antagonists of the farnesoid-X-receptor (FXR) signaling pathway (AID 743217; active means well fitted inhibition curve with a large enough effect in the signal ratio in the repeat runs, not every such curve was filed as active; the % refers to the signal ratio). Summed up: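 Quantitative HTS, beta-lactamase reporter format: FXR-UAS-bla HEK 293T cells co-treated 16 h at 37 °C with compounds and 50 uM final chenodeoxycholic acid, then read by B/G FRET fluorescence.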

Assay [20] has the same target. In words: qHTS assay to identify small molecule agonists of the farnesoid-X-receptor (FXR) signaling pathway (AID 743220; active means well fitted activation curve with a large enough effect in the signal ratio in the repeat runs, not every such curve was filed as active; the % refers to the signal ratio). The method, boiled down: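 FXR-UAS-bla HEK 293T cells carrying a UAS-driven beta-lactamase reporter were plated for 5 h at 37C/5% CO2, then exposed to DMSO-dissolved Tox21 10K compounds for 16 h at 37C. A LiveBLAzer B/G FRET substrate was loaded for 2 h at room temperature before fluorescence reading.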

“And” between values parts separate entries of the source, which are not always exact repeats. Identical values can stand only once. Records with an inconclusive call do not appear. The source made the active and inactive calls. Unless noted, the call rests on the fitted dose curve; in most records, active means well fitted curve in the direction sought with a large enough effect in the repeat runs; inconclusive means weak or mixed curves; inactive means no such curve, though single readings can be large; an effect the other way counts as inactive or inconclusive.

Aryl hydrocarbon receptor (Homo sapiens), sequence (P35869 whole entry, looked up): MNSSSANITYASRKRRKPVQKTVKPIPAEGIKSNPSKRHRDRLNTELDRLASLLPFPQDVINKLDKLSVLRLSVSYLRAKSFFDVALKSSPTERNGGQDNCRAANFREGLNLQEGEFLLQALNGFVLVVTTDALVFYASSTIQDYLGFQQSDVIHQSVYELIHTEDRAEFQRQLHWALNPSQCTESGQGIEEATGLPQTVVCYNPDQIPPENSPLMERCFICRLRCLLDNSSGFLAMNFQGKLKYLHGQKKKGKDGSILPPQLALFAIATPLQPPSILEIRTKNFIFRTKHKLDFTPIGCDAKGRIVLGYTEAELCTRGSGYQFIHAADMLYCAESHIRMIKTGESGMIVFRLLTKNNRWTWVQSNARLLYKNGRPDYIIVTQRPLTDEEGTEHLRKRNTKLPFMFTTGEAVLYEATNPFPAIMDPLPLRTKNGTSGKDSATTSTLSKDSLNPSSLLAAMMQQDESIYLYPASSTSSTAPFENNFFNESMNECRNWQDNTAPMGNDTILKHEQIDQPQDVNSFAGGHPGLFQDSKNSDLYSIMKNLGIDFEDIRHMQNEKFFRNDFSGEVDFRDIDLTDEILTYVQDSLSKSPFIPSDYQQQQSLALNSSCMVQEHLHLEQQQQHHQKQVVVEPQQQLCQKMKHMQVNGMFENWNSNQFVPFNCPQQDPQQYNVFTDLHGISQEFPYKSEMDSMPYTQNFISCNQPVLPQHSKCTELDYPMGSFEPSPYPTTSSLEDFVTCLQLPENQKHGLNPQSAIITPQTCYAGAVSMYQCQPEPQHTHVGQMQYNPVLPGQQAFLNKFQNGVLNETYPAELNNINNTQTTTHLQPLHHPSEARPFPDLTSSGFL
Bile acid receptor (Homo sapiens), sequence (Q96RI1 whole entry, looked up): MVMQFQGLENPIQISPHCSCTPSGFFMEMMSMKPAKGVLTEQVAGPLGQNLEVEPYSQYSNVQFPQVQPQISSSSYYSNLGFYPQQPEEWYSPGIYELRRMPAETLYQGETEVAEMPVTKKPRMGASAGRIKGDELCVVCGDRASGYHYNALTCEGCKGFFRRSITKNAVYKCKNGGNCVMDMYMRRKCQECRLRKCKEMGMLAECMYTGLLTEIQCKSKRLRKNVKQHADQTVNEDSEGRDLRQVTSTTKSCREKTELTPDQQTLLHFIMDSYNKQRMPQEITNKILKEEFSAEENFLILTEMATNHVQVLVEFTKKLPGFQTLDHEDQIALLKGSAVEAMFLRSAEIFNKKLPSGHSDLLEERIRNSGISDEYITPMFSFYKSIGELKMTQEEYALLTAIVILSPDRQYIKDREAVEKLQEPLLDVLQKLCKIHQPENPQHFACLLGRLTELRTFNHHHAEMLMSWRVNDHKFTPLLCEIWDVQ
Peroxisome proliferator-activated receptor delta (Homo sapiens), sequence (Q03181 whole entry, looked up): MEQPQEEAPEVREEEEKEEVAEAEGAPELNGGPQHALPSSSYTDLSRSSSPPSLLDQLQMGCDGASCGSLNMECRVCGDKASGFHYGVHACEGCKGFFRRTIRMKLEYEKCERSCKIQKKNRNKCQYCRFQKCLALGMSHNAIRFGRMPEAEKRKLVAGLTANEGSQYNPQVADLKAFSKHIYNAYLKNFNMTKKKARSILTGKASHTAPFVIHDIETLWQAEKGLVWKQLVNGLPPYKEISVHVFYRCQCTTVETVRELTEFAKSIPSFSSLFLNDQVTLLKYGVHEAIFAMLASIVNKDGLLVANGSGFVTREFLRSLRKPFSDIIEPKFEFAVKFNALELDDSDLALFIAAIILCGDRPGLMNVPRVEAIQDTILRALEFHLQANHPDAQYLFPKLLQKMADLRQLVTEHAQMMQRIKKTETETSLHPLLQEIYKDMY

In the case of `COc1ccc(C(Cl)=C(c2ccc(OC)cc2)c2ccc(OC)cc2)cc1`, the Potency entry in [1], in assay [2], in [3], in assay [4], in assay [5] and in assay [7] was “inactive” throughout. Also, the Potency entry in [8], in [9], in assay [10], in assay [11], in assay [12] and in assay [13] was “inactive” throughout. Further, the Potency result in assay [14] and in assay [15] was “inactive” throughout. For the same compound, the compound was called inactive in assay [6].

As to `Nc1c2c(nc3ccccc13)CCCC2`, the Potency in [1] was 4.86 µM (active) and 61.1 µM (active). For the same compound, the Potency result in assay [16], in [17], in [3], in [18], in [4] and in assay [5] was “inactive” in each case. Also, the Potency entry in [7], in assay [9], in [10], in assay [11], in assay [14] and in assay [15] was “inactive” in each case. Also, the result in assay [6] was inactive.

Consider `Nc1ccc([N+](=O)[O-])cc1O`, for which the Potency in [1] was 13.7 µM (active); in [2] it was 38.6 µM (active). For the same compound, the Potency result in assay [4], in [5] and in assay [7] was “inactive” each time. Moreover, in assay [6], the result was inactive.

On to `CC(C)C(=O)Nc1ccc([N+](=O)[O-])c(C(F)(F)F)c1`, for which the Potency result in assay [1], in assay [16], in assay [17], in assay [3], in assay [4] and in assay [5] was “inactive” each time. Besides, the Potency result in assay [7], in assay [9], in [19], in assay [11], in assay [14] and in assay [15] was “inactive” each time. In addition, the Potency in assay [18] is 19.3 µM (active) and 23.7 µM (active). The result in assay [6] and in [20] was inactive.

In the case of `O=C(O)c1ccccc1`, the Potency entry in assay [1], in assay [16], in assay [17], in assay [3], in assay [18] and in assay [4] was “inactive” in each case. Moreover, the Potency result in assay [5], in assay [7], in assay [9], in assay [10], in assay [11] and in assay [12] was “inactive” throughout. Moreover, the Potency result in assay [13], in assay [14] and in assay [15] was “inactive” each time.

`O=C1NC(=O)C(c2ccccc2)(c2ccccc2)N1`: the Potency entry in [1], in assay [16], in assay [17], in assay [3], in assay [18] and in [4] was “inactive” throughout. The Potency result in assay [5], in assay [7], in assay [8], in [9], in [11] and in assay [14] was “inactive” throughout. Further, in assay [15], the Potency result was “inactive”. Further, the call in assay [6] was inactive.

Turning to `COc1ccc(OC(F)(F)F)cc1CN[C@H]1CCCN[C@H]1c1ccccc1`, the Potency entry in assay [1], in [3], in assay [5] and in assay [12] was “inactive” in each case. Also, the Potency in assay [2] is 54.5 µM (active); in assay [4] it was 27.3 µM (active); in [7], 43.6 µM (active); in assay [9] it was 43.6 µM (active); in assay [14], 54.9 µM (active); in assay [15], 49 µM (active). For the same compound, in [6], the call was inactive.

Regarding `CC(C)NCC(O)c1ccc(O)c(O)c1` (stereo not drawn), the Potency entry in [1], in assay [2], in assay [3], in [18], in assay [4] and in assay [5] was “inactive” each time. The Potency result in [7], in assay [9], in assay [11], in assay [12], in [13] and in assay [14] was “inactive” throughout. For the same compound, the Potency result in assay [15] was “inactive”.
